From the supplement of paper PMC10849652
About 7,900 targets were measured; listed, in parts, are those with a hit and a random draw of the rest. About 0.6% of all pairs of compound and target were hits. A number with no mark means an inactive call.

compound: C1=CC(=C(C=C1Cl)C2=NC3=NC=CN=C3C(=N2)NC4=CC=NC=C4)F; test: log2 fold change, soluble protein after heating vs DMSO (PISA); higher = thermal stabilisation; K562 cells, 10 uM, 30 min; active = over 0.2 and 3.5 SD of the protein, either way, in both replicates (recomputed)
Summary of the method: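 K562 cells (2×10^6 cells/mL) were treated with 10 μM compound for 30 min, and aliquots were heated for 3 min over 48°C-58°C. Pooled aliquots were extracted in PBS with 0.5% NP-40 at 4°C, and the supernatant after 21,000xg for 90 min was measured by TMTpro 16plex LC-MS/MS with channel sums equalised. Reported thermal stability, relative to control samples and from duplicates, is a log2 fold change.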

Sequence of UniProt Q6QNY0 (Q6QNY0 whole entry, looked up): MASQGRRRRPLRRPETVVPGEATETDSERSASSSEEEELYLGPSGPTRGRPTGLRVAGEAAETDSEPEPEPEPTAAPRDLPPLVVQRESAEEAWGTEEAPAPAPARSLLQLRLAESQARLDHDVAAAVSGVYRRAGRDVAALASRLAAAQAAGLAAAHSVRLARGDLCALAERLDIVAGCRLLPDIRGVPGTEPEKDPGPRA
Sequence of UniProt Q9NP58 (Q9NP58 whole entry, looked up): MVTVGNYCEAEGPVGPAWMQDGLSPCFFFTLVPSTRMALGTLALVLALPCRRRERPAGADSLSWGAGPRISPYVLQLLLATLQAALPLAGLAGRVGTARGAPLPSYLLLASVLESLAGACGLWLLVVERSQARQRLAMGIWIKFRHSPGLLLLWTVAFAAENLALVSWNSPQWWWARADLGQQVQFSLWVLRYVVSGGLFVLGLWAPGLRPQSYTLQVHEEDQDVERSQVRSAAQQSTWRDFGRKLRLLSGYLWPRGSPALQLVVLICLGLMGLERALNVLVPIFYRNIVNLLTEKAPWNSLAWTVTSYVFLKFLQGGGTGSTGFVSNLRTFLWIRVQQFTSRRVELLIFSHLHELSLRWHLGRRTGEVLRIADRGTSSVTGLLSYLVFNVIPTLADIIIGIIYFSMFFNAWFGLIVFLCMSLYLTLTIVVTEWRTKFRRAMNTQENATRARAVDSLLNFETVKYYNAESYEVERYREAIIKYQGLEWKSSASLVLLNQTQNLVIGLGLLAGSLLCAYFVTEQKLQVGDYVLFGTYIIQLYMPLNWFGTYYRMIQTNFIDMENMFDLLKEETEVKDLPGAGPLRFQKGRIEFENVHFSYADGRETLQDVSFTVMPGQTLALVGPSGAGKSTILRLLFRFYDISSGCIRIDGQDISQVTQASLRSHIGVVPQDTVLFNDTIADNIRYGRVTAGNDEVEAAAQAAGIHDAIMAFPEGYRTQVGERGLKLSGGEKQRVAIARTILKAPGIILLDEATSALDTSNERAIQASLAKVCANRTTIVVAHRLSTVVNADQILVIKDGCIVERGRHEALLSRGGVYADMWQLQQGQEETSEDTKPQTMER
Sequence of UniProt O00116 (O00116 whole entry, looked up): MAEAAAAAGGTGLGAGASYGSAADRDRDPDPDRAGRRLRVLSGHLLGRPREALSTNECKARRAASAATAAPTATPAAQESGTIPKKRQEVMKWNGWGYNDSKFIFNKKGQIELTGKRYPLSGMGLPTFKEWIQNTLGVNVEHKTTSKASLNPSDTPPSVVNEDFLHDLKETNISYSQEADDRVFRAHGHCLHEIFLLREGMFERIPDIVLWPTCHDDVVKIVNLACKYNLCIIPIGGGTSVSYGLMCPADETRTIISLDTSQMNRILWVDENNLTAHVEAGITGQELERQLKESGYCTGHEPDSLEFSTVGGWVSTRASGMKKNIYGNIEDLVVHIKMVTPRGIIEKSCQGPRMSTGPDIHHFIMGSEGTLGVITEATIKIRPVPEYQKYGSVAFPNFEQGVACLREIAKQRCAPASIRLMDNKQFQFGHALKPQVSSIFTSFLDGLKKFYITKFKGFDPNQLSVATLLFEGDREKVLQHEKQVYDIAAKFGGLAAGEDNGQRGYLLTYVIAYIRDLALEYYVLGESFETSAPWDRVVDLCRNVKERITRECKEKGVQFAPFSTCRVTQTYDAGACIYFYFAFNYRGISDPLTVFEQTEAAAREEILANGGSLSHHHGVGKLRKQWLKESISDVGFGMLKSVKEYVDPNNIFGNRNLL
Sequence of UniProt O00170 (O00170 whole entry, looked up): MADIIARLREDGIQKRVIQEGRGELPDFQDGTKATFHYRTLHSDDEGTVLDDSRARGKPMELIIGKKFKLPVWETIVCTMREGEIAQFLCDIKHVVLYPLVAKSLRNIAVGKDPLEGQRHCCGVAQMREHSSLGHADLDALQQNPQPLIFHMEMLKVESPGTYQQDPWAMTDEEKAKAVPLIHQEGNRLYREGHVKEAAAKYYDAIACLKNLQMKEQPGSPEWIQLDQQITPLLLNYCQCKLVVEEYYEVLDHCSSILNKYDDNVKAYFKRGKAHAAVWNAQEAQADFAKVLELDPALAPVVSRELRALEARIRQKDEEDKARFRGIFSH
Sequence of UniProt P17707 (P17707 whole entry, looked up): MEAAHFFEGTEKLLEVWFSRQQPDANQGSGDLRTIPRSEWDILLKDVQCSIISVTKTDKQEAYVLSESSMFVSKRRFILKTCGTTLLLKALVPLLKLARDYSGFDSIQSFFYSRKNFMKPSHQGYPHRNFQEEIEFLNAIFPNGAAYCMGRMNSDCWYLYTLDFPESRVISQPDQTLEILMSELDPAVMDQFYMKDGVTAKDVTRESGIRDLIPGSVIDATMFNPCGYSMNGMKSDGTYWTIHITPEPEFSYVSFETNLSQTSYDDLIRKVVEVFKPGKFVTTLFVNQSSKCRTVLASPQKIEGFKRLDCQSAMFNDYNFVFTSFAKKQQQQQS
Sequence of UniProt P05091 (P05091 whole entry, looked up): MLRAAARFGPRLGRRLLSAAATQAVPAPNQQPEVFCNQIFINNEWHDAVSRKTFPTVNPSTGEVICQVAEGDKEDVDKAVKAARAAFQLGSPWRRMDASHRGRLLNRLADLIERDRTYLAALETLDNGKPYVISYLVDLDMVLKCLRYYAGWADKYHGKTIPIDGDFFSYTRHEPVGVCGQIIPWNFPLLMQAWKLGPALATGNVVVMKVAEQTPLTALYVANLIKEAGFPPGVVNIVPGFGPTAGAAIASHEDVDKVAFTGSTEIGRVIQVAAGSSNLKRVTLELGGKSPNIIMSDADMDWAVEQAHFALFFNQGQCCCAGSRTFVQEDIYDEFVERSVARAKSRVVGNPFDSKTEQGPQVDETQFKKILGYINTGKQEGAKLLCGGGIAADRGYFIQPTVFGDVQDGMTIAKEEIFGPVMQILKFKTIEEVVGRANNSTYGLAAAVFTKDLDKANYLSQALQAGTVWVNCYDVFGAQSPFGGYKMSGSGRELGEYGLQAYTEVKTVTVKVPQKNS
Sequence of UniProt Q07960 (Q07960 whole entry, looked up): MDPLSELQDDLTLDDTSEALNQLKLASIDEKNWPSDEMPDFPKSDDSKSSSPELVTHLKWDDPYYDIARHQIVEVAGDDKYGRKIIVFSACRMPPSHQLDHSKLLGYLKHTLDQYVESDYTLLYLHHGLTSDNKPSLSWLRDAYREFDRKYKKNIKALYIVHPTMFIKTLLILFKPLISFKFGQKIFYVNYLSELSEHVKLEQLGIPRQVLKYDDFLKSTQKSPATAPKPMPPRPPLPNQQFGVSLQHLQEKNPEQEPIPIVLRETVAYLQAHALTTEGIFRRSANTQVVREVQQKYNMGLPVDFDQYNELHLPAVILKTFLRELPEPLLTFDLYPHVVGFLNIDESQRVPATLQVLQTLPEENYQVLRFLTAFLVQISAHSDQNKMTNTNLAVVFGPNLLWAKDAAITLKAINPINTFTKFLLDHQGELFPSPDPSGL
Sequence of UniProt P53367 (P53367 whole entry, looked up): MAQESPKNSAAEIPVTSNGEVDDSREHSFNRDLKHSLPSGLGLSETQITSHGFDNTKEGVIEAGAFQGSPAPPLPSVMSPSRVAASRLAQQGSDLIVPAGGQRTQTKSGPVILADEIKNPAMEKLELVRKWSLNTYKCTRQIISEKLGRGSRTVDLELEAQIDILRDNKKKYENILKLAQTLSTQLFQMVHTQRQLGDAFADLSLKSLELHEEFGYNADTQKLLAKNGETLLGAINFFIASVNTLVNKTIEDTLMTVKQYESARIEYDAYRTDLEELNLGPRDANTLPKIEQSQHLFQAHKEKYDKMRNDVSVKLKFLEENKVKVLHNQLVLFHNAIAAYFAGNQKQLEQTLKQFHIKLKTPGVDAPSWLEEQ
Sequence of UniProt Q9NYF8 (Q9NYF8 whole entry, looked up): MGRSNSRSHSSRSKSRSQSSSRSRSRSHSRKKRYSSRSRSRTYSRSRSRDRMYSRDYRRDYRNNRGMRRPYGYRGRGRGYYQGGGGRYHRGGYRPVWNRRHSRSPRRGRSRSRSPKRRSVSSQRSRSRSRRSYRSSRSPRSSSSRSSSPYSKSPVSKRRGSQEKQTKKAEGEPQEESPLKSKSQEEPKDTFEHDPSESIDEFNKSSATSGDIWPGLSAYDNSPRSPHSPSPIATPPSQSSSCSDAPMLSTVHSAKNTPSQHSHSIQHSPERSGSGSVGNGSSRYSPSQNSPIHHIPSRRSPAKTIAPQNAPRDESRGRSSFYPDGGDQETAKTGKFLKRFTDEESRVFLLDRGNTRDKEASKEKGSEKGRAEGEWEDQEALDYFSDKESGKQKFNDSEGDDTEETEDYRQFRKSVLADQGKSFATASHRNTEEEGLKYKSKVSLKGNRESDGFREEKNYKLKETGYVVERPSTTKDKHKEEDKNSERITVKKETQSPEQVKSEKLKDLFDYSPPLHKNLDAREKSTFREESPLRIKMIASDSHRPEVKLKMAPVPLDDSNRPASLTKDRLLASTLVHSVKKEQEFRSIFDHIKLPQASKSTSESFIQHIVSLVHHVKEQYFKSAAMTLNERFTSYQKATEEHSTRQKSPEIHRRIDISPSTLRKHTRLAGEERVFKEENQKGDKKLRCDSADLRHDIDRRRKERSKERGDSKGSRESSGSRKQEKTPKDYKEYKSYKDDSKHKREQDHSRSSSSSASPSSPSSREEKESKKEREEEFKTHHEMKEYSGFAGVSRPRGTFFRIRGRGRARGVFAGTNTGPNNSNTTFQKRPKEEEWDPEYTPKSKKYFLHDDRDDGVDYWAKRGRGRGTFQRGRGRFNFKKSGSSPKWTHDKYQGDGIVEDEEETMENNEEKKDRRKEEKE
Sequence of UniProt P55263 (P55263 whole entry, looked up): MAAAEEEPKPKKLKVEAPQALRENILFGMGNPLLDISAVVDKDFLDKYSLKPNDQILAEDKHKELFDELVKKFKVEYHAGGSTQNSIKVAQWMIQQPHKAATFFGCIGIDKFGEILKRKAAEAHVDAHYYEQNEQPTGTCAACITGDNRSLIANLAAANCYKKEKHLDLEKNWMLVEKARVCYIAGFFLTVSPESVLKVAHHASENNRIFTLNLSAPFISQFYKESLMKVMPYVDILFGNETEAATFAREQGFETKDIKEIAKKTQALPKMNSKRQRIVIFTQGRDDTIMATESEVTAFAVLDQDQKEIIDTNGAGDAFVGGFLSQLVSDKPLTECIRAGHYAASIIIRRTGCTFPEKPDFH

**Q.** AARSD1 isoform 3 (UniProt Q9BTE6) was tested. Which log2 fold change did it give?
**A.** 0.113

**Q.** How did the log2 fold change turn out when ALDH6A1 (UniProt Q02252) was run?
**A.** 0.061

**Q.** Which log2 fold change does the source give for ATP6V1H (UniProt Q9UI12) here?
**A.** 0.034

**Q.** ALG5 (UniProt Q9Y673) was tested. Which log2 fold change did it give?
**A.** 0.071

**Q.** Which log2 fold change does the source give for ARHGAP1 (UniProt Q07960) here?
**A.** 0.025

**Q.** BMP2K (UniProt Q9NSY1) was tested. Which log2 fold change did it give?
**A.** -0.016

**Q.** AHCYL1 (UniProt O43865) was tested. Which log2 fold change did it give?
**A.** -0.008

**Q.** ANKZF1 (UniProt Q9H8Y5) was tested. Which log2 fold change did it give?
**A.** -0.141

**Q.** Which log2 fold change does the source give for AIP (UniProt O00170) here?
**A.** 0.133

**Q.** For ATP23 (UniProt Q9Y6H3), which log2 fold change is on record?
**A.** -0.017

**Q.** With BRD4 (UniProt O60885) as the target, how does the log2 fold change read?
**A.** 0.054

**Q.** BCCIP (UniProt Q9P287) was tested. Which log2 fold change did it give?
**A.** 0.019

**Q.** For BTBD6 (UniProt Q96KE9), which log2 fold change is on record?
**A.** 0.165

**Q.** With ABCB6 (UniProt Q9NP58) as the target, how does the log2 fold change read?
**A.** 0.029

**Q.** ATAD3B (UniProt Q5T9A4) was tested. Which log2 fold change did it give?
**A.** -0.128

**Q.** Which log2 fold change does the source give for BCL9L (UniProt Q86UU0) here?
**A.** -0.008

**Q.** How did the log2 fold change turn out when AP2A2 isoform 2 (UniProt O94973) was run?
**A.** -0.004

**Q.** ADK (UniProt P55263) was tested. Which log2 fold change did it give?
**A.** 0.06

**Q.** For AKR1C2 (UniProt P52895), which log2 fold change is on record?
**A.** -0.101

**Q.** How did the log2 fold change turn out when BCLAF1 (UniProt Q9NYF8) was run?
**A.** -0.046

**Q.** For ACO2 (UniProt Q99798), which log2 fold change is on record?
**A.** 0.105

**Q.** Which log2 fold change does the source give for ALDH2 (UniProt P05091) here?
**A.** 0.039

**Q.** ATF7 isoform 6 (UniProt P17544) was tested. Which log2 fold change did it give?
**A.** -0.043

**Q.** Which log2 fold change does the source give for AMD1 (UniProt P17707) here?
**A.** 0.039

**Q.** ARFIP1 (UniProt P53367) was tested. Which log2 fold change did it give?
**A.** 0.087

**Q.** For AKT1 (UniProt P31749), which log2 fold change is on record?
**A.** 0.101

**Q.** How did the log2 fold change turn out when ABCA4 (UniProt P78363) was run?
**A.** 0.107

**Q.** BLOC1S3 (UniProt Q6QNY0) was tested. Which log2 fold change did it give?
**A.** 0.04

**Q.** With ARL2BP (UniProt Q9Y2Y0) as the target, how does the log2 fold change read?
**A.** 0.041

**Q.** For AGPS (UniProt O00116), which log2 fold change is on record?
**A.** 0.092

**Q.** AMFR (UniProt Q9UKV5) was tested. Which log2 fold change did it give?
**A.** -0.022

**Q.** For AGPAT1 (UniProt Q99943), which log2 fold change is on record?
**A.** 0.008

**Q.** How did the log2 fold change turn out when BOP1 (UniProt Q14137) was run?
**A.** -0.144

**Q.** Which log2 fold change does the source give for AKAP8L (UniProt Q9ULX6) here?
**A.** 0.074

**Q.** With ATP2A3 isoform 2 (UniProt Q93084) as the target, how does the log2 fold change read?
**A.** 0.053

**Q.** ATAD1 (UniProt Q8NBU5) was tested. Which log2 fold change did it give?
**A.** 0.295 (active)
